Legend:
Assay in all cases: PBM binding z-score (relative to random genomic background probes); higher = stronger binding; sequences stand for … in GC…GCGATTGACAGCGTAGAATGAAGG
[1] = tested on: RARb homodimer (NR concentration 270 nM)
How it was run: (§1)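 Custom Agilent 4×180K protein-binding microarrays carried double-stranded probes, each with a 34-nt variable region. These regions held direct-repeat seeds, single-nucleotide variants, half-site ablations and random human genomic background sequences. Ligand-free nuclear receptor dimers were incubated on the arrays for 1 h, antibodies against each partner (one per run) detected binding, and scanned fluorescence was regression-normalized. Binding z-scores take the random background probes as reference.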

[2] = tested on: RARg:RXRa (NR concentration 270 nM, RXRa partner concentration 90 nM)
How it was run: as §1

[3] = tested on: RARg homodimer (NR concentration 270 nM)
How it was run: as §1

[4] = tested on: RXRa DBDmut IVT, anti-RXR (DBD mutation: RXRa K156A/R161A, NR concentration 90 nM)
How it was run: as §1

[5] = tested on: RXRa homodimer (NR concentration 180 nM)
How it was run: as §1

[6] = tested on: THRa:RXRa (NR concentration 90 nM, RXRa partner concentration 90 nM)
How it was run: as §1

[7] = tested on: THRa homodimer (NR concentration 90 nM)
How it was run: as §1

[8] = tested on: VDR homodimer (NR concentration 270 nM)
How it was run: as §1

Sequence	PBM binding z-score [1]	PBM binding z-score [2]	PBM binding z-score [3]	PBM binding z-score [4]	PBM binding z-score [5]	PBM binding z-score [6]	PBM binding z-score [7]	PBM binding z-score [8]
CCTAGCAGGCCATGGTCACTCAAGCATTTCGCTT	0.33	-0.134	0.141	-0.0842	-0.236	-0.37	-0.618	-0.529
TAGCCTAGGTCATGAGCCAGTATACCACGCGAAC	2.5	4.1	3.99	0.516	3.37	2.97	1.01	0.409
CCTCGTTGGTCAGGAGGTCACACACCGGATATGA	4.36	5.12	4.22	0.642	4.63	3.54	2.26	2.22
TTACGAAGGTGAGCTGAGGTCGTTGATCCAACTC	1.6	1.37	1.23	0.439	1.27	4.56	1.78	2.57
ATCTCTAGGTAACCAAGATCAGTGAATGCCGAAC	-0.128	0.35	0.445	-0.167	0.343	0.734	0.469	-0.138
CAAACTAGGTCAAGAGGTGAAAGTCCGCTTCCCG	4.18	5.62	5.36	1.5	4.52	3.58	1.67	0.973
TCGACTAGGTTAGTCGGGGCATTCAGCCAACATA	0.379	-0.0311	-0.0411	0.284	-0.049	1.1	-0.279	0.492
